{"source": "PubChem BioAssay (NCI)", "note": "Compounds without any hit were thinned out: in the full panel of roughly 83,000, 20% have a hit.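 How to read the values: 0–100, growth inhibition (40 = 60% inhibited); 0, no net growth; -100 to 0, cell death (-40 = 40% of starting cells died; -100 = all dead).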 Active and inactive are the calls of the source. How the source made its calls: active means growth percent below 10; inactive means the rest.", "data": [{"tested_on": "MCF7 breast", "test": "NCI-60 one-dose screen, 48 h (100 = growth as untreated, 0 = no growth, -100 = all killed)", "conditions": "10 µM unless noted", "values": [{"smiles": "CC(=O)NC(C)(C)C(=O)N1CCC[C@H]1C(=O)NC(C)(C)C(=O)N[C@@H](C)C(=O)NC(C)(C)C(=O)NC(C)(C)C(=O)N[C@@H](CCC(N)=O)C(=O)NC(C)(C)C(=O)N[C@H](C(=O)NC(C)(C)C(=O)NCC(=O)N[C@@H](CC(C)C)C(=O)NC(C)(C)C(=O)N1CCC[C@H]1C(=O)N[C@H](C(=O)NC(C)(C)C(=O)NC(C)(C)C(=O)N[C@@H](CCC(N)=O)C(=O)N[C@@H](CCC(N)=O)C(=O)N[C@H](CO)Cc1ccccc1)C(C)C)C(C)C", "growth": "12.4% [4.25 µM] (inactive)"}, {"smiles": "NC(=S)N/N=C(/C=C/c1cn(-c2ccccc2)nc1-c1ccc(Cl)cc1)c1cc2ccccc2oc1=O", "growth": "29.6% (inactive)"}, {"smiles": "Cc1ccc(/C=C/c2nn3c(-c4ccco4)nnc3s2)cc1", "growth": "89.5% (inactive)"}, {"smiles": "COCCOc1ccc(-c2csc(NC(C)=O)n2)cc1NS(=O)(=O)c1cccc2c(N(C)C)cccc12", "growth": "85% (inactive)"}, {"smiles": "COc1cc2cc(Oc3ccc(NC(=O)c4cccc(C(F)(F)F)c4)cc3)c(C)nc2cc1OCCN(C)C", "growth": "22.7% (inactive)"}, {"smiles": "C=C(C)[C@@H]1CC[C@]2(COS(C)(=O)=O)CC[C@]3(C)[C@H](CC[C@@H]4[C@@]5(C)CCCNC(C)(C)[C@@H]5CC[C@]43C)[C@@H]12", "growth": "3.49% (active)"}, {"smiles": "NC(=O)C(=Cc1ccc(Cl)cc1)C(N)=O", "growth": "34.4% (inactive)"}, {"smiles": "CCc1ccc(NC(=O)N[C@@H](Cc2cccc(F)c2)C(=O)N[C@@H]2C(=O)N3CCC[C@H]3C(=O)N3CCCC[C@H]3C(=O)N[C@@H](C)C(=O)N3C[C@H](C)C[C@H]3C(=O)O[C@H]2C)c(F)c1", "growth": "15.2% (inactive)"}, {"smiles": "O=C1c2cc(Br)ccc2-n2c1nc1cc(Br)ccc1c2=O", "growth": "59.3% (inactive)"}, {"smiles": "C/C=C/[C@@H]1C=C[C@@H]2C[C@H](C)CC[C@H]2[C@]1(C)/C(O)=C1/C(=O)[C@H](CO)N(C)C1=O", "growth": "68.3% (inactive)"}, {"smiles": "CCOC(=O)c1ccc(N/C=C/C(=O)c2ccccc2)cc1", "growth": "88.2% (inactive)"}, {"smiles": "CC(=O)C1=NN(c2ccc(Cl)cc2)C(=O)CN1C", "growth": "96.1% (inactive)"}, {"smiles": "CCn1c2ccc(/C=N/OCCCN(C)C)cc2c2cc(/C=N/OCCCN(C)C)ccc21", "growth": "-92% (active)"}, {"smiles": "Cc1ccc(C2CC(c3ccc(Nc4nc(NCCO)nc(Nc5ccc(Cl)cc5)n4)cc3)=Nc3c(N)nc(N)nc3N2)cc1", "note": "(centres undefined)", "growth": "-68.4% (active)"}, {"smiles": "Cn1ccnc1C(=O)/C=C/c1ccc(C(=O)Nc2ccc(NC(=O)CCNC(=O)c3csc(Br)n3)cc2)cc1", "growth": "17.7% (inactive)"}, {"smiles": "COc1cc(/C=N/n2cnc3oc(-c4ccccc4)cc3c2=N)cc(CN2CCCC2)c1O", "growth": "-79.3% (active)"}, {"smiles": "Cn1cc(-c2nn3c(=O)cc(-c4ccccc4)nc3s2)c2cc(F)ccc21", "growth": "34.5% (inactive)"}, {"smiles": "CCNC(=NCCCN(C)C)N/C(N)=N/c1nc2ccccc2s1", "growth": "82.8% (inactive)"}, {"smiles": "CS(=O)(=O)c1ccc2c(c1)c1c(n2S(=O)(=O)c2ccc(Cl)cc2)CCCC1", "growth": "16.9% (inactive)"}, {"smiles": "O=C(CSc1nnc(-c2ccc(Cl)cc2)n1-c1ccccc1)Nc1ccc(F)cc1", "growth": "81.6% (inactive)"}, {"smiles": "O=[N+]([O-])c1ccc(-c2nnc(SCc3ccc(O)c4ncccc34)n2-c2ccccc2)cc1", "growth": "11.4% (inactive)"}, {"smiles": "COc1cc2c3c(n(CCCN4CCC[C@H]4C(N)=O)c(=O)c2cc1OC)-c1cc2c(cc1C3=O)OCO2", "growth": "-0.242% (active)"}, {"smiles": "O=C1[C@@H]2Cc3c([nH]c4ccccc34)[C@H](c3c(Cl)cccc3Cl)N2C(=O)CN1C1CCN(Cc2ccccc2)CC1", "growth": "1.17% (active)"}, {"smiles": "COc1ccc(C(=O)c2c(N)c(C#N)cn2-c2cccc(OC)c2)cc1", "growth": "17.5% (inactive)"}, {"smiles": "Nc1ccc(-c2nnc(SCc3ccc(O)c4ncccc34)o2)cc1", "growth": "2.52% (active)"}, {"smiles": "C/C(=N/Nc1nc(N/N=C(/C)c2ccc([N+](=O)[O-])cc2)nc(N2CCOCC2)n1)c1ccc([N+](=O)[O-])cc1", "growth": "74.1% (inactive)"}, {"smiles": "O=C1c2c(O)cc(O)cc2O[C@@H](c2ccc(O)cc2)[C@@H]1c1c(O)cc(O)c2c(=O)cc(-c3ccc(O)c(O)c3)oc12", "growth": "99.9% (inactive)"}, {"smiles": "COc1ccc2c(c1)oc1c3[nH]c4ccccc4c3c3c(c21)C(=O)N(O)C3=O", "growth": "15.7% (inactive)"}, {"smiles": "COc1cc2c3c(n(CCCNC4CCCCC4)c(=O)c2cc1OC)-c1cc2c(cc1C3=O)OCO2", "growth": "-78.1% (active)"}, {"smiles": "C=CCn1c(SCC(=O)Nc2cccc(C(=O)/C=C/c3cc(OC)c(OC)c(OC)c3)c2)nc2ccccc2c1=O", "growth": "18.2% (inactive)"}, {"smiles": "O=C1c2c(c3c4cc(O)ccc4oc3c3[nH]c4ccccc4c23)C(=O)N1O", "growth": "6.15% (active)"}, {"smiles": "COC(=O)c1nc(-c2ccc(C)cc2)oc1S(=O)(=O)N1CCN(c2oc(-c3ccccc3)nc2C#N)CC1", "growth": "80.6% (inactive)"}, {"smiles": "COc1ccc(-c2nnc(SCc3ccc(O)c4ncccc34)n2-c2ccccc2)cc1", "growth": "5.08% (active)"}, {"smiles": "Oc1ccccc1/C=N/Nc1nc(N/N=C/c2ccccc2O)nc(N2CCOCC2)n1", "growth": "40% (inactive)"}, {"smiles": "NS(=O)(=O)c1ccc(-n2cc(CC=O)nn2)cc1", "growth": "93.6% (inactive)"}, {"smiles": "O=C(Cn1cc(CN2C(=O)c3ccc([N+](=O)[O-])cc3C2=O)nn1)Nc1ccc(F)cc1Cl", "growth": "93.3% (inactive)"}, {"smiles": "C/C=C/C=C1\\C[C@H]2CO[C@H](O2)C1=O", "growth": "67.1% (inactive)"}, {"smiles": "O=C(COc1ccc(/C=C2\\SC(=O)NC2=O)cc1)Nc1ccc(C(=O)/C=C/c2cc3ccccc3nc2Cl)cc1", "growth": "-4.07% (active)"}, {"smiles": "O=c1oc2ccc(-c3ccc(F)cc3F)cc2c(=O)n1-c1ccc(F)c(F)c1", "growth": "2.02% (active)"}]}]}
